Among all 5,500 compounds or so, about 2,000 (36%) were called active. Not shown: some 18% with an inconclusive outcome. Rule as the data show it: active = normalized growth mostly below about 0.91 (no sharp cut-off); inconclusive = no clear call, values can overlap the other calls; inactive = mostly above about 0.92. Some of the results follow.
Experiment: chemical genetic growth profiling, strain panel (AID 1159580);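 also: tested at 20 µM; growth read once vehicle control cultures reached saturation at 30 °C; 1 = growth at the plate median or of vehicle wells; lower values mean less growth of the strain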
Conditions: growth OD

Measured: normalized growth

CC(C)CC(N(C)C)C1(c2ccc(Cl)cc2)CCC1 (configuration not stated)
inactive: S. cerevisiae deletion strains, locus YJR075W, strain HOC1, stronger effect = lower value 0.995 | S. cerevisiae deletion strains, locus YKL009W, strain mrt4, stronger effect = lower value 1.03 | S. cerevisiae deletion strains, locus YKL068W, stronger effect = lower value 1.01 | S. cerevisiae deletion strains, locus YKL085W, strain MDH1 (second series), stronger effect = lower value 1.01 | S. cerevisiae deletion strains, locus YKL085W, strain MDH1, stronger effect = lower value 1.01 | S. cerevisiae deletion strains, locus YKL160W, strain elf1, stronger effect = lower value 1.02 | S. cerevisiae deletion strains, locus YKL190W, strain CNB1, stronger effect = lower value 0.997 | S. cerevisiae deletion strains, locus YKR001C, strain vps1, stronger effect = lower value 1.02 | S. cerevisiae deletion strains, locus YKR026C, strain gcn3, stronger effect = lower value 1.01 | S. cerevisiae deletion strains, locus YKR091W, strain srl3, stronger effect = lower value 1.01 | S. cerevisiae deletion strains, locus YLL001W, strain dnm1, stronger effect = lower value 1.01 | S. cerevisiae deletion strains, locus YLL026W, stronger effect = lower value 1.01 | S. cerevisiae deletion strains, locus YLL041C, strain sdh2, stronger effect = lower value 1 | S. cerevisiae deletion strains, locus YLR027C, strain aat2, stronger effect = lower value 1.02 | S. cerevisiae deletion strains, locus YLR039C, strain RIC1, stronger effect = lower value 1.13 | S. cerevisiae deletion strains, locus YLR058C, strain SHM2, stronger effect = lower value 1.01 | S. cerevisiae deletion strains, locus YLR102C, strain apc9, stronger effect = lower value 1.01 | S. cerevisiae deletion strains, locus YLR113W, strain HOG1, stronger effect = lower value 0.995 | S. cerevisiae deletion strains, locus YLR221C, strain rsa3, stronger effect = lower value 0.994 | S. cerevisiae deletion strains, locus YLR258W, strain gsy2, stronger effect = lower value 1 | S. cerevisiae deletion strains, locus YLR262C, strain YPT6 (second series), stronger effect = lower value 1.05 | S. cerevisiae deletion strains, locus YLR262C, strain YPT6, stronger effect = lower value 1.11 | S. cerevisiae deletion strains, locus YLR268W, strain sec22, stronger effect = lower value 1.02 | S. cerevisiae deletion strains, locus YLR320W, strain mms22, stronger effect = lower value 0.989 | S. cerevisiae deletion strains, locus YLR330W, strain CHS5, stronger effect = lower value 1 | S. cerevisiae deletion strains, locus YLR342W, strain FKS1 (second series), stronger effect = lower value 1.01 | S. cerevisiae deletion strains, locus YLR342W, strain FKS1, stronger effect = lower value 1.01 | S. cerevisiae deletion strains, locus YLR357W, strain rsc2, stronger effect = lower value 1.01 | S. cerevisiae deletion strains, locus YLR370C, strain arc18, stronger effect = lower value 1.01 | S. cerevisiae deletion strains, locus YLR371W, strain rom2, stronger effect = lower value 1.01 | S. cerevisiae deletion strains, locus YLR384C, strain iki3, stronger effect = lower value 1.02 | S. cerevisiae deletion strains, locus YLR418C, strain cdc73, stronger effect = lower value 1.05 | S. cerevisiae deletion strains, locus YML016C, strain PPZ1, stronger effect = lower value 1.02 | S. cerevisiae deletion strains, locus YML032C, strain rad52, stronger effect = lower value 1.02 | S. cerevisiae deletion strains, locus YML120C, strain ndi1, stronger effect = lower value 1.01 | S. cerevisiae deletion strains, locus YML124C, strain tub3, stronger effect = lower value 1.01 | S. cerevisiae deletion strains, locus YMR058W, strain fet3, stronger effect = lower value 1.01 | S. cerevisiae deletion strains, locus YMR078C, strain ctf18, stronger effect = lower value 1.02 | S. cerevisiae deletion strains, locus YMR125W, strain sto1, stronger effect = lower value 0.979 | S. cerevisiae deletion strains, locus YMR129W, stronger effect = lower value 1.01 | S. cerevisiae deletion strains, locus YMR205C, strain PFK2, stronger effect = lower value 1.01 | S. cerevisiae deletion strains, locus YMR223W, strain ubp8, stronger effect = lower value 1.01 | S. cerevisiae deletion strains, locus YMR231W, strain pep5, stronger effect = lower value 0.989 | S. cerevisiae deletion strains, locus YMR263W, strain SAP30, stronger effect = lower value 0.999 | S. cerevisiae deletion strains, locus YMR307W, strain GAS1, stronger effect = lower value 1.01 | S. cerevisiae deletion strains, locus YNL067W, strain RPL9B, stronger effect = lower value 0.992 | S. cerevisiae deletion strains, locus YNL071W, strain lat1, stronger effect = lower value 1.01 | S. cerevisiae deletion strains, locus YNL128W, strain TEP1, stronger effect = lower value 0.987 | S. cerevisiae deletion strains, locus YNL153C, strain GIM3, stronger effect = lower value 1.01 | S. cerevisiae deletion strains, locus YNL183C, strain NPR1, stronger effect = lower value 0.972 | S. cerevisiae deletion strains, locus YNL209W, strain ssb2, stronger effect = lower value 0.996 | S. cerevisiae deletion strains, locus YNL233W, strain BNI4, stronger effect = lower value 1.01 | S. cerevisiae deletion strains, locus YNL248C, strain rpa49, stronger effect = lower value 0.997 | S. cerevisiae deletion strains, locus YNL250W, strain rad50, stronger effect = lower value 1 | S. cerevisiae deletion strains, locus YNL271C, strain bni1, stronger effect = lower value 1.02 | S. cerevisiae deletion strains, locus YNL298W, strain CLA4, stronger effect = lower value 1.02 | S. cerevisiae deletion strains, locus YNL307C, strain MCK1, stronger effect = lower value 1.03 | S. cerevisiae deletion strains, locus YNL322C, strain KRE1 (second series), stronger effect = lower value 1 | S. cerevisiae deletion strains, locus YNL322C, strain KRE1, stronger effect = lower value 1 | S. cerevisiae deletion strains, locus YNR049C, strain mso1, stronger effect = lower value 0.996 | S. cerevisiae deletion strains, locus YNR052C, strain pop2, stronger effect = lower value 1.01 | S. cerevisiae deletion strains, locus YOL006C, strain TOP1, stronger effect = lower value 1.03 | S. cerevisiae deletion strains, locus YOL012C, strain htz1 0.875 | S. cerevisiae deletion strains, locus YOL147C, strain pex11, stronger effect = lower value 1 | S. cerevisiae deletion strains, locus YOR001W, strain rrp6, stronger effect = lower value 1.02 | S. cerevisiae deletion strains, locus YOR061W, strain CKA2, stronger effect = lower value 1.01 | S. cerevisiae deletion strains, locus YOR069W, strain VPS5, stronger effect = lower value 0.992 | S. cerevisiae deletion strains, locus YOR070C, strain gyp1, stronger effect = lower value 0.997 | S. cerevisiae deletion strains, locus YOR080W, strain dia2, stronger effect = lower value 1.01 | S. cerevisiae deletion strains, locus YOR083W, strain WHI5, stronger effect = lower value 1 | S. cerevisiae deletion strains, locus YOR106W, strain vam3, stronger effect = lower value 1.03 | S. cerevisiae deletion strains, locus YOR136W, strain idh2, stronger effect = lower value 1.02 | S. cerevisiae deletion strains, locus YOR144C, strain elg1, stronger effect = lower value 1.02 | S. cerevisiae deletion strains, locus YOR184W, strain ser1, stronger effect = lower value 1.03 | S. cerevisiae deletion strains, locus YOR231W, strain MKK1, stronger effect = lower value 1.03 | S. cerevisiae deletion strains, locus YOR265W, strain rbl2, stronger effect = lower value 1.02 | S. cerevisiae deletion strains, locus YOR270C, strain vph1, stronger effect = lower value 0.991 | S. cerevisiae deletion strains, locus YOR290C, strain snf2, stronger effect = lower value 0.99 | S. cerevisiae deletion strains, locus YOR316C, strain cot1, stronger effect = lower value 1.01 | S. cerevisiae deletion strains, locus YPL051W, strain arl3, stronger effect = lower value 0.997 | S. cerevisiae deletion strains, locus YPL055C, strain LGE1, stronger effect = lower value 0.999 | S. cerevisiae deletion strains, locus YPL078C, strain atp4, stronger effect = lower value 1.02 | S. cerevisiae deletion strains, locus YPL106C, strain sse1, stronger effect = lower value 0.988 | S. cerevisiae deletion strains, locus YPL240C, strain hsp82, stronger effect = lower value 1.02 | S. cerevisiae deletion strains, locus YPL241C, strain CIN2, stronger effect = lower value 0.995 | S. cerevisiae deletion strains, locus YPL256C, strain CLN2, stronger effect = lower value 1.01 | S. cerevisiae deletion strains, locus YPR119W, strain clb2, stronger effect = lower value 1.01 | S. cerevisiae deletion strains, locus YPR141C, strain kar3, stronger effect = lower value 1.01 | S. cerevisiae deletion strains, locus YPR163C, strain tif3, stronger effect = lower value 1.02 | S. cerevisiae deletion strains, locus YPR167C, strain met16, stronger effect = lower value 1.02 | S. cerevisiae deletion strains, strain wtn01, stronger effect = lower value 1.03 | S. cerevisiae strains, strain wild type, stronger effect = lower value 0.98

Source: PubChem BioAssay AID1159580 (chemical genetic matrix, 2015)
